High-throughput results deposited in PubChem by National Center for Advancing Translational Sciences (NCATS).
Sampled rows, rich in hits. Any-hit rate of the full collection: about 19%.
TDP1 cell CPT: DT40-hTDP1 cell growth loss with CPT; chicken DT40 Tdp1-/-;hTDP1 cells + 20 nM CPT, ATP luminescence, 48 h; Potency, µM (series often up to 46.2 µM), for the others: at the top dose activity change, negative = growth inhibition, most hits filed as inhibitors; actives 12% (n = 420,000); further: potency means the concentration at half of the fitted maximal effect; nearly all actives have a fitted effect of over 55% in size
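Chicken DT40 Tdp1-/- cells complemented with human TDP1, 400 cells/well, exposed to compounds plus 20 nM camptothecin for at least 48 h at 37 C; viability read as ATP content by CellTiter-Glo luminescence.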
IL1B secr inh: inflammasome signaling inhibition, IL-1 beta readout; AID 743279; activity change, % at 57.5 µM; actives 4.7% (n = 360,000); THP-1 LPS/ATP IL-1B secretion, AlphaLISA, 16 h; hits give low values; in the data active means activity change below about -50%; inconclusive means mostly about -30% to -49%
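Secreted IL-1B measured by AlphaLISA bead assay after 16 h compound exposure of THP-1 cells; compounds (final up to 57.5 uM) added 1 h before LPS (250 ng/mL) and ATP (1.25 mM) stimulation; lower signal means less secretion.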
HT1080 IDH1KD tx: toxicity to HT-1080 IDH1 knockdown cells (counter line). HT-1080 IDH1 knockdown viability, ATP luminescence, 48 h. Potency, µM (highest dose often 46.1 µM), for the others: top-dose activity, negative = toxicity, most hits filed as cytotoxic. actives 2% (n = 360,000). AID 686971;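 further: potency means the concentration at half of the fitted maximal effect; 0% = DMSO wells and -100% = cell-free medium wells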
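Luminescent ATP read-out (CellTiter-Glo, 10 min at room temperature) after 48 h compound exposure at 37 °C gave viability of IDH1-knockdown HT-1080 cells. Activity was normalised to DMSO and cell-free wells, then fitted as concentration-response curves.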
HT1080-NT tox: kills 2HG-producing HT-1080-NT fibrosarcoma cells. AID 686970. actives 1.6% (n = 360,000). Potency, µM (highest dose often 46.1 µM), without a hit: at the highest dose activity, negative = less viability, hits mostly cytotoxic. HT-1080-NT fibrosarcoma viability, CellTiter-Glo ATP luminescence, 48 h;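 further: NT is the 2HG producing partner of a matched IDH1 knockdown line; potency means the concentration at half of the fitted maximal effect; 0% = DMSO-treated cells and -100% = media-only wells without cells; nearly all actives have a fitted effect of over 55% in size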
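Viability by CellTiter-Glo luminescence after 48 h compound exposure at 37C of HT-1080-NT cells (750/well, RPMI, 5% FBS). % activity scaled between DMSO wells and medium-only wells, then curve-fitted and categorized by curve class.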
DT40 TDP1 no CPT: qHTS for Inhibitors of human tyrosyl-DNA phosphodiesterase 1 (TDP1): qHTS in cells in absence of CPT. DT40 Tdp1-/- hTDP1 cells, no CPT, ATP luminescence, 48 h. Potency, µM (series often up to 46.2 µM), inactives show at the highest dose activity change, negative = growth inhibition, most hits filed as inhibitors. actives 15% (n = 420,000); further: potency means the concentration at half of the fitted maximal effect; nearly all actives have a fitted effect of over 55% in size
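Cells were dispensed at 400 per well, compounds added by pin tool, plates incubated ≥48 hr at 37 °C, then CellTiter-Glo added for 30 min at room temperature before luminescence reading. Line: DT40 Tdp1-/- complemented with hTDP1; camptothecin omitted.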
The depositor's hits bear a star; i = inactive; ? = inconclusive; / = no result given; [ ] = another dose, or the depositor's remark. Unless noted, the call rests on the fitted dose curve; in most records, active means well fitted curve in the direction sought with a large enough effect; inconclusive means small, poorly fitted or top-dose-only effect, or another doubt; inactive means no such curve, though single readings can be large; an effect the other way counts as inactive or inconclusive. Unless noted, on the % scale 0 is the no-effect control and ±100 the full control effect.

SMILES | TDP1 cell CPT | IL1B secr inh | HT1080 IDH1KD tx | HT1080-NT tox | DT40 TDP1 no CPT
Cc1cc(N2CCN(C(=O)c3ccco3)CC2)n2nc(C)c(-c3ccccc3)c2n1 | 23µM* | ? | 1% | -7% | 23µM*
CCOC(=O)c1c(C)nc2c(c1-c1ccccc1)C(=O)c1ccccc1-2 | ? | -54* | 18% | 18% | ?
COc1cccc(-n2c(N)cc(=O)nc2SCC(=O)N2CCN(c3ccccc3)CC2)c1 | -7% | 2 | 22% | 13% | -2%
Cc1cc(C)n(Cc2ccc(Cl)cc2Cl)c(=O)c1S(=O)(=O)c1ccccc1 | ? | 11 | -5% | -2% | 23µM*
N/C(Cc1ccccc1)=N\OC(=O)c1cccc2ccccc12 | ? | 22 | 21µM* | ? | ?
C/C(=N\NC(=O)CNC(=O)c1cccs1)c1ccc(Cl)c(Cl)c1 | 2.6µM* | -19 | ? | ? | ?
COc1ccc(S(=O)(=O)NNC(=O)C2Cc3c(ccc4ccccc34)O2)cc1 (centres undefined) | 16µM* | 22 | -19% | -11% | 21µM*
CC(=O)Nc1cccc(OCc2ccc(F)cc2)c1 | -1% | 21 | -13% | -17% | 11%
COc1ccc(CCC(=O)Nc2ccc(C)c(S(=O)(=O)N(C)C)c2)cc1OC | ? | 18 | -29% | -2% | 16µM*
COc1ccc(NC(=O)c2cnc(C)cn2)cc1-n1cnnn1 | -14% | 16 | -27% | -13% | -13%
CN(C)S(=O)(=O)c1cccc(NC(=O)CCc2c[nH]c3ccccc23)c1 | ? | 13 | -7% | -2% | ?
O=C(c1cnn2c(C(F)(F)F)cc(-c3cccs3)nc12)N1CCN(Cc2ccccc2)CC1 | ? | ? | -17% | -18% | 15µM*
CCC(=O)c1ccc(OCC(O)CNCc2ccc(F)cc2)cc1 (centres undefined) | -10% | -12 | -7% | -5% | -35%
O=C(Nc1cc(-c2ccccc2)cs1)c1ccco1 | ? | -29 | -10% | -7% | 15µM*
O=C(NNS(=O)(=O)c1ccccc1)c1cccc([N+](=O)[O-])c1 | 7% | 13 | 14% | 21% | 4%
Cc1c(-c2ccc(OCCN3CCCCC3)cc2)c(=O)oc2ccc3ccccc3c12 | 10% | 28 | 11% | 13% | -20%
CN(CC(=O)Nc1ccc(Cl)c(C(F)(F)F)c1)C(=O)c1ccc2c(c1)NC(=O)CS2 | ? | -24 | -30% | -24% | 23µM*
CCc1nc2c(OCCc3cccc(OC)c3)cccn2c1N(C=O)Cc1ccc(OC)cc1 | 18µM* | -13 | -12% | -26% | ?
Cc1cc(Br)ccc1NC(=O)CN(C)C(=O)CNC(=O)Cc1ccccc1 | ? | -5 | 1% | 0% | ?
COc1cc(=O)n2c(c1C(=O)NCc1ccc3c(c1)OCO3)CCN(C(=O)c1ccccc1F)CC2 | 4% | / | / | / | -15%
Nc1ccccc1S(=O)(=O)NC1=NCCCCC1 | 0% | 0 | 1% | 0% | -6%
COc1ccc(Cl)cc1NC(=O)CN(C)C(=O)c1cc(C)oc1C | 3% | -20 | 4% | 2% | 15%
O=C(CCCCn1c(=O)c2ccccc2n(Cc2ccc(Cl)cc2)c1=O)NCc1ccco1 | ? | 9 | -17%[9.24 µM] | ? | 16µM*
O=C(c1ccc([N+](=O)[O-])cc1Cl)N1CCN(Cc2ccccc2)CC1 | ? | 27 | 1% | -1% | -21%
COc1ccc(NC(=O)/C(C#N)=C/c2cc(C)n(-c3ccc(N4CCOCC4)c([N+](=O)[O-])c3)c2C)cc1 | 3.7µM* | -13 | 3% | -3% | 2.3µM*
SMILES | TDP1 cell CPT | IL1B secr inh | HT1080 IDH1KD tx | HT1080-NT tox | DT40 TDP1 no CPT
CC(NC(=O)c1c(O)nc2ccccn2c1=O)c1ccccc1 (centres undefined) | 23µM* | / | / | / | 18µM*
Cc1c(NS(=O)(=O)c2ccc(C(=O)NCc3ccccc3)cc2)c(=O)n(-c2ccccc2)n1C | -10% | 19 | 8% | -2% | ?
O=C(Nc1ccc(N2CCCC2)c(Cl)c1)c1cccnc1 | ? | -30 | 9% | 5% | ?
COc1ccc(S(=O)(=O)N(C)C[C@H]2OCc3cnnn3CCCC(=O)N([C@@H](C)CO)C[C@H]2C)cc1 | 1% | -17 | -6% | -7% | -27%
Cc1cc(C)cc(-n2c(SCC(=O)Nc3ccccc3F)nc3c(oc4ccccc43)c2=O)c1 | 16µM* | / | / | / | 7.3µM*
N=C1/C(=C/c2cccs2)C(=O)N=C2SN=C(SCc3ccccc3)N12 | -13% | 16 | -10% | -2% | -29%
COc1cc(CNCc2ccccn2)ccc1OCc1ccc(Cl)cc1Cl | ? | -53* | 21µM* | 23µM* | ?
Cc1cc2oc(=O)ccc2cc1[N+](=O)[O-] | -2% | 18 | 14% | 9% | -7%
Cc1ccccc1N1CCN(CCCN2C(=O)CC(=C(c3ccccc3)c3ccccc3)C2=O)CC1 | ? | -18 | ? | -25% | 23µM*
CN1CCN(C(=O)c2cnn3c(C(F)(F)F)cc(-c4cccs4)nc23)CC1 | 6% | -2 | 0% | 4% | -30%
Cc1c(C(=O)Nc2cc(S(=O)(=O)N3CCOCC3)ccc2N2CCOCC2)oc2ccccc12 | 18µM* | -8 | -2% | 6% | ?
COc1cc(C2c3cc4c(cc3C(OC3OC5COC(C)O[C@@H]5C(O)C3O)C3COC(=O)C23)OCO4)cc(OC)c1O (some centres undefined) | 0.18µM* | / | / | / | 0.15µM*
COc1ccccc1N1CCN(c2cnccn2)CC1 | -1% | -10 | -2% | 9% | -9%
Cc1cc(C)c2nc(N3CCCN(C(=O)c4ccco4)CC3)c(C#N)cc2c1 | ? | ? | -4% | -3% | ?
Cc1cc(Nc2ccccc2)nc2cc(O)ccc12 | -28% | 29 | 13% | 2% | -27%
CC(=O)C[C@@H](O)CC(=O)[C@@H]1OC(=O)[C@@H](C)CCCCc2ccccc21 | 2% | 0 | 4% | 6% | 10%
